Compound activity as filed in PubChem.
DAX1 inh = blocks DAX1 repression of SF-1 activated StAR promoter | HEK293T StAR-luciferase reporter, SF-1/DAX-1 repression relief | hit rate 1.1% among 370,000 | inhibition, % at 6.8 µM;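 active = inhibition above the mean over all tested compounds plus 3 SD, cut at about 3.6% in these data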;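 also: 0% = DAX-1 cells with DMSO and 100% = cells lacking DAX-1 with DMSO; higher inhibition means more luminescence from relief of DAX-1 repression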
Wnt act = activates Wnt/beta-catenin signaling in a reporter cell assay; activator, plate reader; activation, % at 9.35 µM; AID 743398; hit rate 1.2% among 300,000; in the data active = activation above about 30%, passing the limit was not always enough; inconclusive = no clear call, values can overlap the other calls;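 also: 0% = neutral control wells and 100% = positive control wells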
hgDAF-12 ag = hgDAF-12 agonism, primary luciferase screen; HEK293 GAL4-hgDAF12 UAS-luciferase reporter, agonist luminescence; normalized to butyrate control; activation, % at 6.8 µM; hit rate 1.8% among 370,000; AID 687014;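 active = activation above a cutoff set at the mean of all screened compounds plus 3 SD, cut at about 10% in these data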;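 also: 0% = DMSO wells and 100% = sodium butyrate wells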
hcDAF12 agonist = H. contortus DAF-12 activation, primary screen; activation, % at 6.8 µM; HEK293 hcDAF-12 lit1-tk-luc reporter, luminescence; 0% DMSO, 100% Δ7-dafachronic acid; hit rate 1.4% among 370,000;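 active = activation above the mean of all tested compounds plus 3 SD, cut at about 5.5% in these data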;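 also: 100% = response to 3 µM Δ7-dafachronic acid high control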
esBAF inh = SWI/SNF esBAF complex inhibition; mouse ES cells, Bmi1-luciferase knock-in reporter, 24 h; 100% = twice the neutral-well signal; reporter increase, % at 12.5 µM; hit rate 2% among 350,000; in the data active = activation above about 40%; inconclusive = no clear call, values can overlap the other calls;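 also: 0% = median of the plate's neutral control wells and 100% = double that signal; a rise in the Bmi1 reporter signal indicates esBAF inhibition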
ssDAF12 agonist = activators of S. stercoralis DAF-12 nuclear receptor; HEK293 ssDAF-12/GRIP1 lit1-tk-luc reporter, luminescence; % of 3 µM dafachronic acid response; activation, % at 6.8 µM; hit rate 1% among 370,000; AID 652126;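 active = activation above the mean over all tested compounds plus 3 SD, cut at about 0.9% in these data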;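 also: 0% = DMSO-only wells and 100% = 3 µM delta7-dafachronic acid wells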
DAX1 inh confirm = confirmation of human DAX1 (NR0B1) inhibitors; shares compounds with DAX1 inh; HEK293T StAR-promoter luciferase reporter, SF-1/DAX-1 repression; inhibition, % at 6.8 µM; hit rate 87% among 2,400;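 active = inhibition above the average of every tested compound plus 3 SD, cut at about 3.8% in these data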;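 also: 0% = DAX-1 cells with DMSO and 100% = no DAX-1 control cells with DMSO; active compounds raise luminescence by relieving repression of the StAR reporter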
Target sequence (P51843 whole entry, looked up): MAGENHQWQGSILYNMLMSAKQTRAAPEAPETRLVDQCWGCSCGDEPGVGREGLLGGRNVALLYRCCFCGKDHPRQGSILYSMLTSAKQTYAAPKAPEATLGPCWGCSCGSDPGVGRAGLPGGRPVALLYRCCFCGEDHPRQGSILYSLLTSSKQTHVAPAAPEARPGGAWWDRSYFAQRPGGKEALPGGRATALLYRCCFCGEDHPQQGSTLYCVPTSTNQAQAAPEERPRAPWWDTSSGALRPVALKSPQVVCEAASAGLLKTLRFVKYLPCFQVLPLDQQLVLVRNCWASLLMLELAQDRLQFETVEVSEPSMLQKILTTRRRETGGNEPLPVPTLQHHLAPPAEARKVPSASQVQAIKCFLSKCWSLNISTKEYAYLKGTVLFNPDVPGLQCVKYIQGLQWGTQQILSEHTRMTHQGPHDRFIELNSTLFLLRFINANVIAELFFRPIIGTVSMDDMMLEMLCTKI
SF1 mutant ctr = nonselective inhibitor or artifact in SF-1 mutant DAX1 counter-screen. hit rate 78% among 2,400. inhibition, % at 6.8 µM. shares compounds with DAX1 inh. HEK293 StAR-luciferase, SF-1 AF2 mutant, luminescence;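 active = inhibition above the mean of all tested compounds plus 3 SD, cut at about 3% in these data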;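 also: 0% = DAX-1 transfected cells with DMSO and 100% = cells without DAX-1 with DMSO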
LXR ag = counter-screen for hcDAF-12 agonists: agonists of human LXR-beta; shares compounds with hcDAF12 agonist; HEK293 Gal4-LXR tk-luc reporter, luminescence, 24 h; normalized: DMSO 0%, positive control 100%; activation, % at 6.8 µM; 3,400 tested, under 10 active; AID 743027;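 active = mean percent activation of the reporter above a cutoff set as the average over tested compounds plus their standard deviation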
hcDAF12 conf = confirmation of H. contortus DAF-12 agonists; shares compounds with hcDAF12 agonist; activation, % at 6.8 µM; HEK293 hcDAF-12 lit1-tk-luc reporter, luminescence; % of Δ7-dafachronic acid response; hit rate 61% among 3,400;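 active = mean activation across triplicate tests above the threshold derived from the earlier primary screen, cut at about 5.5% in these data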;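 also: 0% = DMSO only wells and 100% = 3 µM Δ7-dafachronic acid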
Numbers without * were called inactive; u = inconclusive; x = no result shown. Sampled rows, rich in hits. Any-hit rate of the full collection: about 4.2%.

SMILES	DAX1 inh	Wnt act	hgDAF-12 ag	hcDAF12 agonist	esBAF inh	ssDAF12 agonist	DAX1 inh confirm	SF1 mutant ctr	LXR ag	hcDAF12 conf
C[C@@H]1CN([C@@H](C)CO)C(=O)c2cc(-c3cccc(C(=O)N(C)C)c3)cnc2O[C@@H]1CN(C)S(=O)(=O)c1ccccc1	x	x	x	x	1	x	x	x	x	x
CCOC(=O)c1sc(=NC(=O)c2ccccc2Br)n(C)c1C	7.4*	32*	11*	13*	58*	1	9.6*	4.2*	2	10*
Cc1noc(C)c1NC(=O)Nc1ccc2c(c1)C(=O)N([C@H](C)CO)C[C@@H](C)[C@@H](CN(C)Cc1ccccc1)OCCCC[C@@H](C)O2	x	x	x	x	5	x	x	x	x	x
CCCCn1c(N)c(N(C)C(=O)c2ccc(Br)o2)c(=O)[nH]c1=O	4.6*	-3	1	1	-2	-1	0	2	x	x
COc1ccccc1-c1cnc2c(c1)C(=O)N([C@H](C)CO)C[C@H](C)[C@H](CN(C)Cc1ccc(F)cc1)O2	x	x	x	x	-2	x	x	x	x	x
Cc1cc(C(=O)CSc2nnc(N)s2)c(C)n1Cc1cccs1	6.2*	4	8	6.7*	x	0	16*	2	1	4
COc1ccc(S(=O)(=O)Nc2cccc3c2O[C@H](CN(C)C)[C@H](C)CN([C@H](C)CO)C3=O)cc1	x	x	x	x	-1	x	x	x	x	x
N#C/C(=C/c1ccc(N2CCCCCC2)o1)c1ccc(Cl)cc1	x	x	x	x	1	x	x	x	x	x
COCC(=O)Nc1ccc2c(c1)[C@@H]1C[C@H](CC(=O)N[C@@H](C)c3ccccc3)O[C@@H](CO)[C@@H]1O2	x	x	x	x	1	x	x	x	x	x
CO[C@H]1CN(C)C(=O)c2cc(NC(=O)NC(C)C)ccc2OC[C@@H](C)N(Cc2cncnc2)C[C@H]1C	x	x	x	x	3	x	x	x	x	x
CN1C(=O)c2cc(NC(=O)c3ccc(F)c(F)c3)ccc2OC[C@H]2O[C@H](CC(=O)N[C@H]3CCN(Cc4ccccc4)C3)CC[C@@H]21	x	x	x	x	0	x	x	x	x	x
O=C(Nc1nc2ccccc2[nH]1)c1ccc(F)cc1	5.3*	9	13*	8.0*	-51	1.2*	14*	8.9*	1	5
Cc1ccc(C(=O)Oc2oc(-c3ccco3)nc2C=Nc2ccc(Cl)cc2)cc1	4.6*	x	9	8.3*	x	1	7.9*	4.7*	1	3
CC(C)(C)c1ccc(-c2nc3cc(N)ccc3o2)cc1	1	-2	8	4	-26	-1	x	x	x	x
COc1ccc(OC)c(C(=O)Cn2cnc3ccccc3c2=O)c1	0	1	0	-2	-3	-1	x	x	x	x
N#Cc1ccsc1NC(=O)CSc1nncs1	8.4*	u	16*	9.4*	-9	0	11*	5.2*	1	11*
COc1cccc(-c2nc3n(n2)CCc2ccccc2-3)c1	8.3*	64*	20*	17*	36	2.0*	7.5*	4.1*	1	16*
COc1cc(N/N=C/c2ccc(N(C)C)cc2)ncn1	10*	0	12*	11*	-56	1	12*	4.3*	2	8.4*
Cc1cccc(N/C=C/C(=O)c2cccs2)c1C	6.3*	x	13*	15*	x	2.9*	14*	7.3*	2	21*
COc1ccc(C(=O)NC(=O)Nc2cc(C)ccn2)cc1	6.6*	-10	8	7.7*	-77	1	-1	-4	1	3
Cc1ccc(NC(=O)c2sc3ccccc3c2Cl)nc1	5.1*	19	20*	10*	-50	1	11*	3.1*	2	18*
CC(=O)Nc1sc2c(c1-c1nc3ccccc3s1)CCOC2	x	x	4	-1	x	-2	x	x	x	x
O=S(=O)(N[C@H]1CC[C@H](CCn2cc(-c3cccc(F)c3)nn2)O[C@@H]1CO)c1ccc(F)cc1	x	x	x	x	8	x	x	x	x	x
CCN1[C@@H]2Cn3c(ccc(-c4ccccc4F)c3=O)[C@H]1[C@@H](C(=O)N1CCCCC1)[C@@H]2CO	x	x	x	x	0	x	x	x	x	x
c1ccc(-c2noc(-c3cccc4ccccc34)n2)nc1	5.5*	x	13*	18*	-47	3.0*	12*	4.6*	2	20*
SMILES	DAX1 inh	Wnt act	hgDAF-12 ag	hcDAF12 agonist	esBAF inh	ssDAF12 agonist	DAX1 inh confirm	SF1 mutant ctr	LXR ag	hcDAF12 conf
Clc1ccc(-c2nc3n(n2)Cc2ccccc2-3)cc1	5.1*	53*	17*	17*	8	3.5*	13*	5.5*	2	24*
CN1C(=O)c2cc(NC(=O)Nc3ccccc3)ccc2OC[C@H]2O[C@@H](CC(=O)O)CC[C@@H]21	x	x	x	x	1	x	x	x	x	x
C[C@H]1CN([C@@H](C)CO)S(=O)(=O)c2ccc(C#Cc3cccc(F)c3)cc2O[C@H]1CN(C)CC1CC1	x	x	x	x	-7	x	x	x	x	x
Cc1ccc2c(CN(C)Cc3ccc(OC(F)F)cc3)cc(=O)oc2c1C	0	-1	-1	-2	-2	-1	x	x	x	x
O=S(=O)(/N=C(/Nc1nc2ccccc2s1)c1ccccc1)c1ccccc1	14*	50*	12*	8.9*	66*	1.5*	5.0*	4.2*	1	3
CC1CCC(NC(=O)C(=O)Nc2ccc3c(c2)OCO3)CC1 (configuration not stated)	7.8*	32*	5	7.0*	56*	0	8.9*	8.8*	1	5.7*
COc1ccc(-c2cc(C(=O)Nc3ccccc3)on2)cc1	0	13	2	1	x	-1	x	x	x	x
Cc1ccc(/C=N/Nc2ccc(Cl)c(C(=O)O)c2)s1	6.7*	x	22*	19*	x	4.1*	12*	9.1*	2	12*
O=C(O)c1cc(N/N=C/C(Cl)=C/c2ccccc2)ccc1Cl	13*	-1	28*	11*	-10	2.2*	22*	12*	2	13*
COc1ccc(NC(=O)c2[nH]c(C)c(C(C)=O)c2C)cc1	4.7*	7	11*	11*	x	1.7*	6.5*	6.8*	1	10*
C/C(=N\NC(=O)c1ccccc1)C1C2C=CC(C2)C1(C)C (configuration not stated)	6.0*	2	9	8.3*	-3	1.9*	2	0	0	4
CC(=O)c1c(C)[nH]c(C(=O)Nc2cccc(C)n2)c1C	12*	39*	12*	6.9*	-6	0	11*	4.7*	1	3
